Bioassay records from PubChem.
MRP resist rev – compounds reversing MRP-mediated drug resistance. H69AR cells + 2 uM doxorubicin, CellTiter-Glo, 72 h. differential viability (reversal), % at 10 µM. actives 0.04% (n = 85,000). AID 602;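 active means viability drop by adding the cancer drug above about 55%, with treated viability meeting a 40% cutoff, limit read from the data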;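 further: viability without doxorubicin minus viability with 2 µM doxorubicin for each compound; larger differential means the compound sensitizes cells more to doxorubicin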
Cav32 inh – blocks human Cav3.2 T-type calcium channel; O95180; Cav3.2-expressing cells, Fluo-4 calcium fluorescence FDSS; hits give low values; B-score at 10 µM; actives 4% (n = 100,000); AID 449739;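 active means single-dose well whose peak fluorescence ratio is a statistical outlier from its plate by either plate-standardised score or position-corrected B-score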
Mac1 fbg enh – CD11b/CD18-fibrinogen binding enhancement; P05107+P11215; K562 CD11b/CD18 adhesion to fibrinogen, ATPlite luminescence; activation, % at 10 µM; actives 0.07% (n = 93,000); AID 1499;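 active means 10 µM primary screen giving 50% or more activity, confirmed by 40% or more on retest at that dose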
PTK2B oligo ant – antagonists of human Pyk2 oligomerization | Q14289 | Q293 cells, Pyk2 FERM NanoBiT luminescence; hits give low values | z-score (the deposit names both 25 µM and 10 µM) | actives 0.83% (n = 99,000) | AID 1347419;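 active means Z-score of -3 or lower, scaled per plate to the spread of control and sample wells; inactive means z-score above -3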;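 further: negative z-score means lost luminescence so less FERM oligomerization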
MRP1 act – activates MRP-1; H69AR cells + doxorubicin, viability rescue, CellTiter-Glo; viability increase, % at 10 µM; actives 0.61% (n = 140,000); AID 799;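 active means viability gain under doxorubicin at or above a set limit, the compound median plus 3 SD, cut at about 4.7% in these data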;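 further: MRP-1 overexpressing cells given doxorubicin 25 µM after compound pretreatment; 18-22 h compound pretreatment then 72 h with doxorubicin before readout; 0% = doxorubicin-only wells and 100% = vehicle-treated cells without doxorubicin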
Mac1 fbg inh – blocks human CD11b/CD18 adhesion to fibrinogen | inhibition, % at 10 µM | K562 CD11b/CD18 adhesion to fibrinogen, ATPlite luminescence; Mn2+ added to activate the integrin | AID 1497 | P05107+P11215 | actives 0.54% (n = 93,000);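 active means primary inhibition of 50% or more at 10 µM, then 40% or more on retest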
Numbers without * were called inactive; . = no result shown. In the library only some 4.1% were active in any assay of this set; here they are far more common.

SMILES	MRP resist rev	Cav32 inh	Mac1 fbg enh	PTK2B oligo ant	MRP1 act	Mac1 fbg inh
Cc1occc1C(=O)NNC(=O)Nc1ccc(Cl)c(Cl)c1	.	.	-1	.	4.9*	26
CCN(CC)S(=O)(=O)c1ccc(C(=O)Nc2ncn(Cc3ccccc3)n2)cc1	.	0.64	21	0.33	-1	11
O/N=C1\CCc2cc(Cl)ccc21	-14	2.4*	-1	0.2	-3	-15
CC(SCc1ccccc1)C(=O)N/N=C/c1ccc2c(c1)OCO2 (stereo unspecified)	.	-6.1*	-2	0.74	-2	3
CC(C)C(=O)Nc1cccc(C(=O)NCc2ccc(S(N)(=O)=O)cc2)c1	13	0.66	2	0.72	-1	-6
COc1ccc(OCCN2C(=O)NC(C)(c3ccc(C)cc3)C2=O)cc1 (stereo unspecified)	5	-1.8	.	-1.3	-2	.
COc1ccc(Cn2nnnc2C(C(C)C)N(Cc2ccco2)Cc2cccs2)cc1 (stereo unspecified)	-16	-3.9*	-1	1.6	-3	-20
COCCn1c(C)cc(C(=O)COC(=O)c2c(C)nn(Cc3ccccc3)c2C)c1C	1	-5.9*	-1	0.32	-1	-1
c1ccc(-c2nnc(N3CCOCC3)nc2-c2ccccc2)cc1	-14	-0.28	-3	0.3	-4	-5
O=C(NC1CCCCC1)C(c1ccc2ncccc2c1)N(Cc1ccc(F)cc1)C(=O)c1cccs1 (stereo unspecified)	.	.	3	-3.9*	-4	-14
Cn1c(=O)c2c(ncn2CC(=O)OCC(=O)Nc2ccc(Cl)cc2Cl)n(C)c1=O	.	.	.	.	-1	.
CC(C)N(C(=O)c1ccccc1-c1ccccc1)C(C)C	11	-4.6*	-2	2.1	0	12
Cn1cc(Br)c(C(=O)N2CCc3ccccc32)n1	.	.	.	.	-2	.
Cc1ccc(/C=C2\CCC3=C2OC(N)=C(C#N)C3c2ccc(C)cc2)cc1 (stereo unspecified)	.	-6.5*	-2	-0.27	-4	-13
O=C(Nc1nnc(-c2cccs2)o1)c1cccc(F)c1	-5	-1.5	.	.	.	.
CCOC(=O)c1[nH]c2ccc(Br)cc2c1NC(=O)CCN1CCC(C)CC1	1	-0.58	4	1.4	-3	-12
CCCCCCCCS(=O)c1sc2nc3c(cc2c1N)CCCC3 (stereo unspecified)	7	-4.8*	.	1.4	0	.
COC(=O)CCn1nnc(-c2ccc(C(C)C)cc2)n1	-6	-5.4*	3	1.7	1	6
C=CCNC(=S)N/N=C/c1ccc(-c2cc(Cl)ccc2Cl)o1	.	0.85	.	-3.4*	-5	.
CCOC(=O)C1CCCN(c2c(NCCN3CCCCC3C)c(=O)c2=O)C1 (stereo unspecified)	7	1.1	6	.	1	-10
Cc1ccc(C(=O)NC(=S)NNC(=O)c2ccccc2[N+](=O)[O-])cc1	-1	-8*	.	0.86	-1	.
O=C(N/N=C/C1C(c2ccccc2)C1(Cl)Cl)c1cccc(Br)c1 (stereo unspecified)	.	-6.7*	3	-1.1	-4	-5
Cc1ccc(C(=O)COC(=O)CCCC(=O)Nc2cc(C(F)(F)F)ccc2Cl)cc1C	.	.	.	.	-2	.
Cn1ncc(C#N)c1/N=C/N(Cc1ccccc1)Cc1ccccc1	15	-8.4*	3	-0.62	-1	10
CCCCCCCCC/C(=N\O)c1ccccn1	-9	-4.1	.	-0.86	-5	.
SMILES	MRP resist rev	Cav32 inh	Mac1 fbg enh	PTK2B oligo ant	MRP1 act	Mac1 fbg inh
CCOC(=O)Cc1csc(NC(=O)COc2ccccc2)n1	-4	-1.7	6	0.36	2	-27
N#Cc1ccc(N2CCN(c3ccc(F)cc3)CC2)cc1	-2	-1.6	.	1.1	3	.
Cc1ccc(NC2=C/C(=N/S(=O)(=O)c3cccs3)c3ccccc3C2=O)cc1	.	.	.	.	-5	.
COc1cc(OC)cc(-c2nnc(SCC(=O)Nc3cc(C)on3)o2)c1	64*	.	.	.	.	.
Cc1ccc(/C(O)=C2\C(=O)C(=O)N(c3cc(C)on3)C2c2cccc(Br)c2)cc1 (stereo unspecified)	.	-3.7*	1	-0.65	-1	7
COc1ccccc1N(CCC#N)C(=O)CSc1ccc2c(c1)OCCO2	-4	0.83	-1	-1.1	-1	3
COc1ccccc1N1CCN(c2ncnc3c2oc2ccccc23)CC1	.	-3.2	-5	1.1	-3	10
